This is part of a sample that, as a whole, favours compounds with a hit. Of some 83,000 tested, about 20% had one in any assay.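 A percent growth of 40 corresponds to 60% growth inhibition; 0 means no net growth; -100 means all cells died. Active threshold: below 10.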 Values without a mark were called inactive. Activity calls are given as the source filed them.
What was measured:
Experiment in all cases: NCI-60 one-dose screen, 48 h (100 = growth as untreated, 0 = no growth, -100 = all killed)
Conditions in all cases: 10 µM unless noted
[1] = tested on: HCT-15 colon
[2] = tested on: HT29 colon
[3] = tested on: SNB-19 CNS
[4] = tested on: U251 CNS
[5] = tested on: PC-3 prostate
[6] = tested on: SK-MEL-5 melanoma
[7] = tested on: UACC-62 melanoma
[8] = tested on: LOX IMVI melanoma
[9] = tested on: SK-MEL-28 melanoma
[10] = tested on: SK-MEL-2 melanoma
[11] = tested on: SN12C renal
[12] = tested on: UO-31 renal
[13] = tested on: TK-10 renal
[14] = tested on: ACHN renal
[15] = tested on: CAKI-1 renal
[16] = tested on: A498 renal
[17] = tested on: CCRF-CEM leukemia
[18] = tested on: MOLT-4 leukemia
[19] = tested on: EKVX NSCLC

Structure (SMILES)	growth [1]	growth [2]	growth [3]	growth [4]	growth [5]	growth [6]	growth [7]	growth [8]	growth [9]	growth [10]	growth [11]	growth [12]	growth [13]	growth [14]	growth [15]	growth [16]	growth [17]	growth [18]	growth [19] [%]
O=C(Nc1cccc(-n2cc(-c3ccncc3)c(-c3ccc(Cl)c(O)c3)n2)c1)c1ccccc1	58.2%	53.5%	99.7%	75.4%	50.3%	59.4%	68.3%	68.5%	48.1%	67.9%	79.3%	83.1%	109%	53.2%	90.3%	72.3%	67.5%	69.5%	
COc1ccc(S(=O)(=O)Nc2cc(/C=C\c3cc(OC)c(OC)c(OC)c3)cc(OC)c2OC)cc1	15%	2.32% (active)	57.7%	5.4% (active)	6.4% (active)	-6.88% (active)	46%	21.5%	67.8%	18.3%	23.3%	21%	64.9%	26.4%	22.9%	-11.5% (active)	13.7%		
Cc1csc(NC(c2ccc(Br)cc2)c2c(C)nc3ccccn23)n1 (configuration not stated)	88.8%	72.4%	94.2%	88.8%	71.5%	94.7%	81.9%	90.9%	108%	86.2%	94.8%	55.9%	116%	97.5%		67.3%	89.1%	87.1%	
O=C1/C(=C/c2ccc(Cl)cc2)CN(Cc2cn(CCNc3ccnc4cc(Cl)ccc34)nn2)C/C1=C\c1ccc(Cl)cc1	-82% (active)	-100% (active)	-92.2% (active)	-100% (active)	-86.5% (active)	-100% (active)	-87.1% (active)	-93% (active)	-100% (active)	-89% (active)	-76.1% (active)	-97.1% (active)	-89% (active)	-100% (active)	6.59% (active)	-100% (active)		-20.7% (active)	
COc1cc(NC(=O)SC2=NCCS2)cc(OC)c1	105%	103%	90.5%	97.7%	93.6%	98.1%	88.9%	98.3%	98.5%	106%	91.8%		126%	102%	108%	90.3%		110%	113
COc1cc(-c2nn(-c3cccc(NC(=O)Nc4ccc(Cl)c(Cl)c4)c3)cc2-c2ccncc2)ccc1Cl	12.7%	1.12% (active)	27.2%	-6.02% (active)	-17.6% (active)	-80% (active)	-65.1% (active)	1.38% (active)	4.96% (active)	-44.2% (active)	10.6%	15.9%	10.9%	11.5%		-6.82% (active)	-7.9% (active)	-11.1% (active)	
O=C(Nc1cccc(-n2cc(-c3ccncc3)c(-c3ccc(Cl)c(O)c3)n2)c1)Nc1cc(C(F)(F)F)cc(C(F)(F)F)c1	-7.23% (active)	-56% (active)	11.3%	-83.8% (active)	-32.4% (active)	-94.7% (active)	-65.6% (active)	-94.1% (active)	-62.4% (active)	-73.7% (active)	-36.1% (active)	-34.4% (active)	-24.6% (active)	8.48% (active)	8.94% (active)	-18.6% (active)	-16% (active)	-18.5% (active)	
O=[N+]([O-])c1cnc(Sc2ccncn2)s1	-16% (active)	55.5%	103%	91.9%	14.4%	88.2%	70.4%	64.5%	-61% (active)	-58% (active)	63.6%		4.67% (active)	-97.8% (active)		88%	-32.3% (active)	-42.3% (active)	61.7
CCC(=O)OC1=CN2C(=NC(c3ccc(N)cc3)=CC2c2cc(OC)c(OC)c(OC)c2)S1 (configuration not stated)	27.6%	3.44% (active)	83.8%	46.3%	49%	66.9%	78%	45.3%	50.8%	64%	53.5%	58.7%	79.2%	60.5%	75.1%	81.9%	8.95% (active)	39.8%	
COc1ccc(OC)c(C2OC(c3ccc4ccccc4c3O)=NN2C(C)=O)c1 (configuration not stated)	62%	61.1%	81.1%	83.3%	59.3%	58.4%	69.1%	63.9%	78.6%	60.7%	80.6%	63.4%		69.5%	87.6%	37.4%	69.2%	61.8%	
Cc1ccc(S(=O)(=O)NCCCNc2cc(-c3cn(C(C)(C)C)nc3-c3cccc(O)c3)ccn2)cc1	16.5%	12.8%	80%	58.1%	39.6%	42.8%	66.8%	13.5%	60.6%	70.4%	64.6%		107%	62.4%	59.7%	85.1%		49.1%	61
Cc1ccc(S(=O)(=O)NCCNc2nccc(-c3c(-c4ccc(O)cc4)nc4sccn34)n2)cc1	99.1%	78.9%	113%	104%	86.5%	94.5%	91.4%	95.7%	114%	114%	93.3%	84%	121%	93%	98.2%	104%	86.8%	59%	
O=S(=O)(NCCNc1nccc(-c2c(-c3ccc(O)cc3)nc3sccn23)n1)c1cccc2ccccc12	100%	102%	99.7%	95.3%	97.5%	102%	106%	101%	111%	124%	97.7%	85.1%	98.2%	107%	99.7%	104%	97.8%	87.6%	
Nc1nnc(-c2ccc3ccccc3c2O)o1	78.6%	105%	97.1%	90.4%	82.8%	94.8%	97.5%	85.3%	97.8%	97.9%	95.9%	61.5%	128%	91.7%	96.8%	103%	88.7%	75.5%	
Cc1ccc(S(=O)(=O)Nc2c(Br)cc(Br)cc2C(N)=O)cc1	103%	128%	90.2%	106%	96.3%	99.9%	98.5%	102%	100%	113%	101%	91.9%	161%	101%	103%	107%	95.1%		
O=C(Nc1cccc(-n2cc(-c3ccncc3)c(-c3ccc(Cl)c(O)c3)n2)c1)Nc1ccc(Cl)c(C(F)(F)F)c1	1.04% (active)	-6.5% (active)	-28.8% (active)	-70.4% (active)	-10.4% (active)	-100% (active)	-55.1% (active)	-75.8% (active)	-31.5% (active)	-60.4% (active)	7.46% (active)	-6.09% (active)	-1.62% (active)	6.62% (active)	17.3%	11.1%	-13.8% (active)	-22.1% (active)	
COc1cc(-c2nn(-c3cccc(NC(=O)c4ccccc4)c3)cc2-c2ccncc2)ccc1Cl	19.2%	2.03% (active)	50%	13.5%	10.5%	-49.4% (active)	32.5%	17.4%	34.4%	-42.5% (active)	28.8%	29.8%	31%	32.3%	40.6%	-23.2% (active)	2.06% (active)	0.658% (active)	
